Assay results reported in PubChem BioAssay AID1159580 (chemical genetic matrix, 2015).
The whole screen tested about 5,500 compounds, of which about 2,000 (36%) were called active. Not shown: some 18% with an inconclusive outcome. Cut-off read from the data, not from the text of the source: active = normalized growth mostly below about 0.91 (no sharp cut-off); inconclusive = no clear call, values can overlap the other calls; inactive = mostly above about 0.92. Some of the results follow.

Assay: chemical genetic growth profiling, strain panel (AID 1159580);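 note: tested at 20 µM; growth read once vehicle control cultures reached saturation at 30 °C; 1 = growth at the plate median or of vehicle wells; lower values mean less growth of the strain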
Settings: growth OD
[1] = S. cerevisiae deletion strains, locus YAL013W, strain DEP1, hits give low values
[2] = S. cerevisiae deletion strains, locus YBR229C, strain ROT2, hits give low values
[3] = S. cerevisiae deletion strains, locus YDL101C, strain DUN1, hits give low values
[4] = S. cerevisiae deletion strains, locus YDL134C, strain PPH21, hits give low values
[5] = S. cerevisiae deletion strains, locus YDR150W, strain NUM1, hits give low values
[6] = S. cerevisiae deletion strains, locus YEL061C, strain CIN8, hits give low values
[7] = S. cerevisiae deletion strains, locus YGR078C, strain PAC10, hits give low values
[8] = S. cerevisiae deletion strains, locus YHR030C, strain SLT2, hits give low values
[9] = S. cerevisiae deletion strains, locus YHR087W, strain rtc3, hits give low values
[10] = S. cerevisiae deletion strains, locus YJR075W, strain HOC1, hits give low values
[11] = S. cerevisiae deletion strains, locus YLR039C, strain RIC1, hits give low values
[12] = S. cerevisiae deletion strains, locus YLR058C, strain SHM2 (second series), hits give low values
[13] = S. cerevisiae deletion strains, locus YLR085C, strain ARP6, hits give low values
[14] = S. cerevisiae deletion strains, locus YLR262C, strain YPT6, hits give low values
[15] = S. cerevisiae deletion strains, locus YML094W, strain GIM5, hits give low values
[16] = S. cerevisiae deletion strains, locus YMR219W, strain ESC1, hits give low values
[17] = S. cerevisiae deletion strains, locus YMR263W, strain SAP30, hits give low values
[18] = S. cerevisiae deletion strains, locus YMR307W, strain GAS1, hits give low values
[19] = S. cerevisiae deletion strains, locus YNL153C, strain GIM3, hits give low values
[20] = S. cerevisiae deletion strains, locus YNL298W, strain CLA4 (second series), hits give low values
[21] = S. cerevisiae deletion strains, locus YNL322C, strain KRE1, hits give low values
[22] = S. cerevisiae deletion strains, locus YNR030W, strain Alg12, hits give low values
[23] = S. cerevisiae deletion strains, locus YOL006C, strain TOP1, hits give low values
[24] = S. cerevisiae deletion strains, locus YPL055C, strain LGE1, hits give low values
[25] = S. cerevisiae deletion strains, locus YPL241C, strain CIN2, hits give low values
[26] = S. cerevisiae deletion strains, locus YPR135W, strain CTF4, hits give low values
[27] = S. cerevisiae strains, strain wild type, hits give low values

Measured: normalized growth

CCc1cccc(C)c1NC(=O)N1CCN(C(=O)OC(C)(C)C)CC1
inactive: [1] 0.992 | [2] 0.99 | [3] 0.987 | [4] 1.01 | [5] 1.03 | [6] 1.01 | [7] 1 | [8] 1.01 | [9] 0.995 | S. cerevisiae deletion strains, locus YJR043C, strain POL32, hits give low values 1 | [10] 0.988 | [11] 1.04 | [12] 0.99 | [13] 1 | [14] 0.984 | [15] 0.991 | [16] 0.984 | [17] 1.01 | [18] 1.05 | [19] 0.994 | [20] 1.02 | [21] 0.999 | [22] 1.01 | [23] 1.01 | [24] 0.987 | [25] 1.03 | [26] 1.01 | [27] 1

CC(N)=NCc1cccc(CN)c1
inactive: [1] 1.02 | S. cerevisiae deletion strains, locus YAL040C, strain CLN3, hits give low values 1.01 | S. cerevisiae deletion strains, locus YCL061C, strain MRC1 (second series), hits give low values 1.01 | [5] 1.01 | S. cerevisiae deletion strains, locus YDR363W, strain ESC2, hits give low values 1.02 | S. cerevisiae deletion strains, locus YER002W, strain NOP16, hits give low values 1.03 | [18] 1.03 | S. cerevisiae deletion strains, locus YNL175C, strain NOP13, hits give low values 1.02 | S. cerevisiae deletion strains, locus YNL197C, strain WHI3, hits give low values 1 | S. cerevisiae deletion strains, locus YNL224C, strain SQS1, hits give low values 1 | S. cerevisiae deletion strains, locus YOR083W, strain WHI5 (second series), hits give low values 0.996 | [25] 1.01

CCSC(SCC)[C@H](O)[C@@H](O)[C@H](O)CO
inactive: [1] 0.976 | [2] 0.992 | [3] 0.993 | [4] 1.01 | [5] 0.995 | [6] 0.998 | [7] 0.981 | [8] 0.939 | [9] 0.98 | [10] 0.994 | [11] 0.992 | [12] 0.993 | [13] 1.05 | [14] 0.904 | [15] 1.02 | [16] 1 | [17] 0.994 | S. cerevisiae deletion strains, locus YNL128W, strain TEP1, hits give low values 1 | [19] 0.988 | [20] 0.988 | [21] 0.985 | [22] 0.992 | [23] 1.01 | [24] 1 | [25] 1.04 | [26] 0.922 | [27] 0.992
